We go through 40 compounds from PubChem BioAssay (NCI).

Compounds without any hit were thinned out: in the full panel of roughly 83,000, 20% have a hit.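 48-hour exposure, single concentration, 96-well plates; percent growth endpoint where 0 means no net growth. Active: below 10.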 Active and inactive are the calls of the source.

In the test the test system is HOP-62 NSCLC. Nature of the test: NCI-60 one-dose screen, 48 h (100 = growth as untreated, 0 = no growth, -100 = all killed). The following applies: 10 µM. As for the experimental part: Growth inhibition of the HOP-62 human Non-Small Cell Lung tumor cell line is measured as a screen for anti-cancer activity. Cells are grown in 96 well plates and exposed to the test compound for 48 hours. Compounds are tested at a single concentration, which is 10^-5 M for most compounds. The reported endpoint is percent growth (GI% or GIPRCNT), where numbers from 0 - 100% represent growth inhibition, and numbers from -100% - 0 represent cell death. For example, a value of 40 represents 60% growth inhibition. A value of 0 means no net growth occurred over the course of the experiment. A value of -40 indicates 40% of cells at the beginning of the experiment died by the end of the experiment. A value of -100 means all cells are dead at the end of the experiment.
NCI-60 Human Tumor Cell Lines Screen was performed using the standard one-dose NCI protocol, which is described in more detail at https://dtp.cancer.gov/discovery_development/nci-60/default.htm.
Compounds with GIPRCNT values below 10 were considered active. Activity score was based on GIPRCNT using the following formula: […]
Score is 0 for GIPRCNT values of 100 or above, 50 for GIPRCNT values of 0, and 100 for GIPRCNT values of -100.
With `O=C(CSc1nnc(-c2ccc3nc(-c4ccccc4)[nH]c3c2)o1)Nc1ccc(Cl)cc1`, the growth is 62.9% (inactive). For `COc1cc(/C=N/NC(=O)c2ccc3nc(-c4ccc(Cl)cc4)[nH]c3c2)cc(OC)c1OC`, the growth is -77.5% (active).

`CCCCCCCCCCCCCCCCCCCC(=O)NCCc1c[nH]c2ccc(O)cc12`: the growth was 144% (inactive). In the case of `Cc1ccc(-c2nc(Nc3ccccc3C(=O)O)c3ccccc3n2)cc1`, the growth is 28.3% (inactive).

For `CCCCCCCCCCCCCCCCCCCC(=O)NCCc1c[nH]c2ccc(OC(=O)CCCC(=O)OCCOOCCOOCCOOCCOOCCOOCCOOCCOOCCOOCCOOCCOOCCOOCCOC)cc12`, the growth is 120% (inactive). For `Cc1ccc(/C=C/C(=O)c2ccc(S(=O)(=O)NCCNc3nc(Nc4ccc(F)cc4)nc(N(C)C)n3)cc2)cc1`, the growth was 56.2% (inactive). As for `COc1ccccc1[C@H]1C(C(=O)c2ccc(Cl)cc2)C2(N[C@@H]1c1ccccc1)C(=O)Nc1ccccc12` (stereo not given in full), the figure is -21.9% (active).

Consider `O=S(=O)(Nc1ncccn1)c1ccc(-n2c(-c3ccccc3)nc(-c3ccccc3)c2-c2ccccc2)cc1`, for which the growth is 100% (inactive). As for `CCOc1ccc2ncc(C#Cc3cncc(C(=O)Nc4ccc(CN5CCN(C)CC5)c(C(F)(F)F)c4)c3)n2n1`, the growth is -46.8% (active).

With `COc1cc(/C=C/C(=O)c2cc(OC)c(OC)c(OC)c2)ccc1Oc1nc(Nc2ccc(F)cc2)nc(N(C)C)n1`, the growth was -44.5% (active). Take `COc1cc(OC(F)(F)F)ccc1C(=O)Nc1sc2c(c1C#N)CCC(=O)C2`: the growth is 84.8% (inactive). As for `C=CCn1c(SCC(=O)Nc2ccc(C(=O)/C=C/c3ccccc3)cc2)nnc1-c1c[nH]c2ccccc12`, the figure is 74.1% (inactive); as for `O=c1oc2ccc(-c3ccc(F)cc3F)cc2c(=O)n1-c1ccc(Cl)c(C(F)(F)F)c1`, -18.8% (active); as for `Cc1nc2c(cnn2-c2ccccc2)c(=O)n1-c1ccc(NC(=O)c2ccc(F)cc2)cc1`, 64.6% (inactive). Consider `O=c1[nH]c2ccc(Cl)cc2cc1CSc1ccc(Nc2nccc(-c3ccc(Cl)cc3)n2)cc1`, for which the growth was 93.8% (inactive). With `CO[C@H]1CSS[C@@H]1Cn1nc(-c2ccc(Oc3ccccc3)cc2)c2c(N)ncnc21`, the growth is 41.3% (inactive). As to `CN1CCN(c2ccc(Nc3nc(N4CCN(S(=O)(=O)c5ccc(F)cc5)CC4)c4sccc4n3)cc2)CC1`, the growth is -49.6% (active).

On to `OCc1[nH]nc2cc(Nc3ncc4ccc(Br)c(OC5CCC(O)CC5)c4n3)ccc12` (stereo not given), for which the growth was 0.469% (active). Take `CC(=O)NS(=O)(=O)c1ccc(NC(=O)CSC2=NC(c3ccccc3)C(C(C)=O)=C(C)N2)cc1` (stereo not given): the growth was 103% (inactive). Next, `CO[C@@H]1CSS[C@H]1Cn1nc(-c2ccc(Oc3ccccc3)cc2)c2c(N)ncnc21`: 111% (inactive). With `CN1C(=O)N(C)C2SC(N/N=C/c3ccccc3F)=NC21` (stereo not given), the growth was 68.3% (inactive).

For the compound `Nc1n[nH]c2cccc(C#Cc3cccc(NC(=O)Nc4cc(C(F)(F)F)cc(C(F)(F)F)c4)c3)c12`, the growth was -55.3% (active).

Take `O=C1NC(=NC23CC4CC(CC(C4)C2)C3)N/C1=C\c1ccc2ncoc2c1`: the growth was 13.2% (inactive). As to `O=C(c1ccc(-n2c(=O)[nH]c3ccccc3c2=O)cc1)N1CCOCC1`, the growth is 134% (inactive).

Consider `CC(=O)Nc1nc(-c2ccc(N3CCN(C)CC3)c(NS(=O)(=O)c3ccc(C(F)(F)F)cc3)c2)cs1`, for which the growth was 63.7% (inactive).

Turning to `O=C(Nc1ccc(F)c(Cl)c1)c1cc(-c2ccc(F)cc2F)ccc1O`, the growth was -13% (active). On to `Nc1cccnc1/C=N/NC(=S)NCCNC(=O)c1ccc(-n2nc(-c3ccccc3O)nc2-c2ccccc2O)cc1`, for which the growth is 22.1% (inactive). `O=C(CSc1nnc(-c2c[nH]c3ccccc23)n1-c1ccccc1)Nc1ccc(C(=O)/C=C/c2ccc(Br)cc2)cc1`: the growth was 89.4% (inactive).

Consider `CC(=O)c1ccc(Nc2nc(SC(C)C)nc(-c3ccccc3)c2C#N)cc1`, for which the growth is -27.8% (active). `CC(=C(c1ccc(OCCN2CCCCCC2)cc1)c1ccc(OCCN2CCCCCC2)cc1)c1ccc(Cl)cc1`: the growth was -96.8% (active). For the compound `N#Cc1c(-c2ccc(Cl)cc2)cc(-c2ccccc2)nc1OCc1ccccc1`, the growth was 84.9% (inactive). As for `O=C(c1ccc(Cl)cc1)C1[C@H](c2ccccc2Br)[C@@H](c2ccccc2)NC12C(=O)Nc1ccc(Br)cc12` (stereo not given in full), the figure is 31.2% (inactive); as for `COc1cc2c(cc1OC)/C(=C\c1sc(Nc3ccc(O)cc3)nc1O)C(C(=O)O)=N2`, 39.2% (inactive); as for `CCCn1c(=O)c2[nH]c(-c3ccc(OCc4nc5ccc(C(F)(F)F)cc5[nH]4)cc3)nc2n(CCC)c1=O`, 87% (inactive). With `O=C(CSc1nnc(-c2c[nH]c3ccccc23)n1-c1ccccc1)c1ccc(Cl)cc1`, the growth is 47.1% (inactive). Take `C/C(=N\N=C\c1ccc(Cl)c([N+](=O)[O-])c1)c1ccc2c(c1)Nc1ccccc1S2`: the growth is 47.5% (inactive). For the compound `Cc1ccc(CSc2nc(Cl)c(C#N)c(-c3ccc(F)cc3)n2)cc1`, the growth was 96.4% (inactive).

In the case of `COc1ccccc1[C@H]1C(C(=O)c2ccc(O)cc2)C2(N[C@@H]1c1ccccc1)C(=O)Nc1ccc(Br)cc12` (stereo not given in full), the growth is 51.3% (inactive). For the compound `COc1ccc(C(=O)Nc2ccc(-c3ccc4c(c3)NC(=O)/C4=C\c3ccc[nH]3)cc2)cc1`, the growth is 63.1% (inactive). As for `O=c1nc(-c2ccccc2)cc(-c2cc3ccccc3nc2Cl)[nH]1`, the growth was 42.5% (inactive).
